Data taken from PubChem BioAssay (Tox21).
Inconclusive results are not listed. Calls of active or inactive are those of the source. Calls follow the shape of the dose curve; as a rule, active = well fitted curve in the direction sought with a large enough effect in the repeat runs; inconclusive = weak or mixed curves; inactive = no such curve, though single readings can be large; an effect the other way counts as inactive or inconclusive.

Columns and labels:
[1] = qHTS RealTime-Glo MT Cell Viability Assay in HepG2 cells - 40 hour (AID 1224870); also: nearly all actives have a fitted effect of over 50% in size; also: potency is read from the fitted curve at half-maximal effect
How it was run: (§1)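 HepG2 cells mixed with RealTime-Glo MT reagents (NanoLuc plus cell-permeant prosubstrate) were seeded at 600 cells/well, incubated 5 h at 37 C/5% CO2, then pinned with compounds in DMSO; nonlytic luminescence tracked viability during 40 h treatment.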

[2] = A CellTox Green Cytotoxicity Assay to monitor cytotoxicity in HEK293 cells - 40 hour (AID 1224871); also: nearly all actives have a fitted effect of over 45% in size; also: potency is read from the fitted curve at half-maximal effect
How it was run: (§2)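 Nonlytic real-time cytotoxicity: HEK293 + CellTox Green reagent plated, 5 h preincubation, pintool compound addition (23 nL in DMSO), 37 C for 40 h, fluorescence measured at successive time points.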

[3] = qHTS RealTime-Glo MT Cell Viability Assay in HepG2 cells - 8 hour (AID 1224873); also: nearly all actives have a fitted effect of over 55% in size
How it was run: as §1

[4] = qHTS RealTime-Glo MT Cell Viability Assay in HEK293 cells - 40 hour (AID 1224874); details: RealTime-Glo luminescence; max response: hits give low values; also: nearly all actives have a fitted effect of over 50% in size; also: potency is read from the fitted curve at half-maximal effect
How it was run: (§3)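 Cells were seeded together with NanoLuc luciferase and a prosubstrate that viable cells reduce to a luciferase substrate. After a 5 h incubation at 37 C/5% CO2, compounds were added and luminescence was measured repeatedly during 40 h of treatment.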

[5] = A CellTox Green Cytotoxicity Assay to monitor cytotoxicity in HEK293 cells - 24 hour (AID 1224875); also: nearly all actives have a fitted effect of over 45% in size; also: potency is read from the fitted curve at half-maximal effect; as to activity change: series mostly up to about 77 µM
How it was run: as §2

[6] = A CellTox Green Cytotoxicity Assay to monitor cytotoxicity in HepG2 cells - 16 hour (AID 1224876); also: nearly all actives have a fitted effect of over 45% in size; also: potency is read from the fitted curve at half-maximal effect
How it was run: (§4)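 Read-out is fluorescence of a cyanine dye excluded from live cells that stains DNA of dead HepG2 cells, with signal proportional to cytotoxicity. Plates were read at 0, 8, 16, 24, 32 and 40 h after compound addition.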

[7] = qHTS RealTime-Glo MT Cell Viability Assay in HepG2 cells - 32 hour (AID 1224877); also: nearly all actives have a fitted effect of over 55% in size; also: potency is read from the fitted curve at half-maximal effect
How it was run: (§5)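 qHTS, HepG2, 600 cells/well, RealTime-Glo (NanoLuc + prosubstrate) added with cells; 5 h preincubation; DMSO compound addition; 37 C; luminescence at 0/8/16/24/32/40 h.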

[8] = A CellTox Green Cytotoxicity Assay to monitor cytotoxicity in HepG2 cells - 24 hour (AID 1224878); also: nearly all actives have a fitted effect of over 45% in size; also: potency is read from the fitted curve at half-maximal effect
How it was run: as §4

[9] = A CellTox Green Cytotoxicity Assay to monitor cytotoxicity in HepG2 cells - 40 hour (AID 1224879); also: nearly all actives have a fitted effect of over 40% in size; also: potency is read from the fitted curve at half-maximal effect
How it was run: as §4

[10] = A CellTox Green Cytotoxicity Assay to monitor cytotoxicity in HEK293 cells - 32 hour (AID 1224881); also: nearly all actives have a fitted effect of over 40% in size; also: potency is read from the fitted curve at half-maximal effect
How it was run: as §2

[11] = A CellTox Green Cytotoxicity Assay to monitor cytotoxicity in HepG2 cells - 0 hour (AID 1224882); also: nearly all actives have a fitted effect of over 35% in size; also: potency is read from the fitted curve at half-maximal effect
How it was run: as §4

[12] = A CellTox Green Cytotoxicity Assay to monitor cytotoxicity in HepG2 cells - 32 hour (AID 1224883); also: nearly all actives have a fitted effect of over 50% in size; also: potency is read from the fitted curve at half-maximal effect
How it was run: as §4

[13] = qHTS RealTime-Glo MT Cell Viability Assay in HepG2 cells - 16 hour (AID 1224885); also: nearly all actives have a fitted effect of over 50% in size
How it was run: as §5

[14] = qHTS RealTime-Glo MT Cell Viability Assay in HEK293 cells - 24 hour (AID 1224886); also: nearly all actives have a fitted effect of over 50% in size; also: potency is read from the fitted curve at half-maximal effect; as to activity change, negative = cytotoxicity: top concentration of the series differs between compounds
How it was run: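 Assay medium contained NanoLuc luciferase plus cell-permeant prosubstrate, added with HEK293 cells at 600 cells/well. After 5 h at 37 C/5% CO2 compounds were added; plates stayed at 37 C for 40 h with serial luminescence reads.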

[15] = qHTS RealTime-Glo MT Cell Viability Assay in HEK293 cells - 8 hour (AID 1224887)
How it was run: as §3

[16] = A CellTox Green Cytotoxicity Assay to monitor cytotoxicity in HEK293 cells - 16 hour (AID 1224888); also: nearly all actives have a fitted effect of over 35% in size; also: potency is read from the fitted curve at half-maximal effect
How it was run: as §2

[17] = qHTS RealTime-Glo MT Cell Viability Assay in HepG2 cells - 0 hour (AID 1224889); also: nearly all actives have a fitted effect of over 50% in size
How it was run: as §5

[18] = qHTS RealTime-Glo MT Cell Viability Assay in HEK293 cells - 0 hour (AID 1224880)
How it was run: as §3

[19] = A CellTox Green Cytotoxicity Assay to monitor cytotoxicity in HEK293 cells - 8 hour (AID 1224884); also: nearly all actives have a fitted effect of over 35% in size; also: potency is read from the fitted curve at half-maximal effect
How it was run: as §2
% is scaled to controls: 0 for no effect and ±100 for the full control effect.

CC(O)CN (centres undefined)
inactive: Potency [1] | Potency [2] | outcome [3] | max response [4] 1.55% | Potency [5] | Potency [6] | Potency [7] | Potency [8] | Potency [9] | Potency [10] | Potency [11] | Potency [12] | outcome [13] | Potency [14] | Potency [15] | Potency [16] | Potency [17]

N#Cc1ccc(CC(=O)c2cccc(C(F)(F)F)c2)cc1
inactive: Potency [1] | Potency [2] | outcome [3] | Potency [5] | Potency [6] | Potency [7] | Potency [8] | Potency [9] | Potency [18] | Potency [10] | Potency [11] | Potency [12] | Potency [19] | outcome [13] | Potency [16] | Potency [17]

SCCOCCOCCS
inactive: Potency [1] | Potency [2] | outcome [3] | max response [4] -3.19% | Potency [5] | Potency [6] | Potency [7] | Potency [8] | Potency [9] | Potency [18] | Potency [10] | Potency [11] | Potency [12] | Potency [19] | outcome [13] | Potency [16] | Potency [17]

CC1=CC(=C(c2ccc(N)cc2)c2ccc(N)cc2)C=CC1=N
inactive: activity change, negative = cytotoxic [1] -1.71% [at 6.97 µM] | cytotoxicity increase [2] 5.33% [at 6.97 µM] | viability change, negative = cytotoxic [3] 2.31% [at 6.97 µM] | activity change [5] -0.584% [at 6.97 µM, hits give high values] | cytotoxicity increase [6] 1.38% [at 6.97 µM] | activity change, negative = cytotoxic [7] -1.73% [at 6.97 µM] | cytotoxicity [8] 0.887% [at 6.97 µM] | cytotoxicity increase [9] 5.34% [at 6.97 µM] | activity change, negative = cytotoxicity [18] 12.8% [at 6.97 µM] | cytotoxicity [11] 0.461% [at 6.97 µM] | cytotoxicity increase [12] 0.891% [at 6.97 µM] | activity change, negative = cytotoxic [13] 0.128% [at 6.97 µM] | activity change, negative = cytotoxicity [15] -15.3% [at 6.97 µM] | activity change [16] -0.601% [at 6.97 µM, hits give high values] | activity change, negative = cytotoxicity [17] 9.14% [at 6.97 µM]

CC(C)(C)N
inactive: Potency [1] | Potency [2] | outcome [3] | max response [4] 1.55% | Potency [5] | Potency [6] | Potency [7] | Potency [8] | Potency [9] | Potency [10] | Potency [11] | Potency [12] | Potency [19] | outcome [13] | Potency [14] | Potency [15] | Potency [16] | Potency [17]

CCn1nc(Cc2ccccc2)cc1C1CCN(C[C@H]2C[C@H](N(C)[C@@H](C(=O)O)C(C)C)C[C@@H]2c2cccc(F)c2)CC1
inactive: Potency [1] | Potency [2] | outcome [3] | Potency [5] | Potency [6] | Potency [7] | Potency [8] | Potency [18] | Potency [10] | Potency [11] | Potency [19] | outcome [13] | Potency [16] | Potency [17]

Cc1ccc(NC=O)c(C)c1
inactive: Potency [1] | Potency [2] | outcome [3] | max response [4] 4.39% | Potency [5] | Potency [6] | Potency [7] | Potency [8] | Potency [9] | Potency [10] | Potency [11] | Potency [12] | Potency [19] | outcome [13] | Potency [14] | Potency [16] | Potency [17]

O=C(Nc1ccccc1)c1cc([N+](=O)[O-])ccc1Cl
inactive: Potency [1] | Potency [2] | outcome [3] | max response [4] -23.2% | Potency [5] | Potency [6] | Potency [7] | Potency [8] | Potency [18] | Potency [10] | Potency [11] | Potency [12] | Potency [19] | outcome [13] | Potency [14] | Potency [15] | Potency [16] | Potency [17]

CC(C)C[C@H](NC(=O)[C@H](Cc1ccccc1)NC(=O)c1cnccn1)B(O)O
active: Potency [1] 0.0213 µM | Potency [2] 0.0379 µM | Potency [4] 0.0239 µM | Potency [6] 13.4 µM | Potency [7] 0.0301 µM | Potency [8] 0.0952 µM | Potency [9] 0.0151 µM | Potency [10] 0.19 µM | Potency [12] 0.0239 µM | Potency [14] 0.0756 µM
inactive: outcome [3] | Potency [5] | Potency [18] | Potency [11] | Potency [19] | Potency [16] | Potency [17]

CC(=O)CC/C=C(\C)CC/C=C(\C)CC/C=C(\C)CCC=C(C)C
inactive: Potency [1] | Potency [2] | outcome [3] | max response [4] 4.5% | Potency [5] | Potency [6] | Potency [7] | Potency [8] | Potency [9] | Potency [10] | Potency [11] | Potency [19] | outcome [13] | Potency [14] | Potency [16] | Potency [17]

NC(=O)c1ccccc1C(N)=O
inactive: Potency [1] | outcome [3] | Potency [7] | Potency [18] | outcome [13] | Potency [17]
active: Potency [2] 49.2 µM | Potency [4] 31 µM | Potency [5] 49.2 µM | Potency [6] 55.2 µM | Potency [8] 55.2 µM | Potency [9] 49.2 µM | Potency [10] 49.2 µM | Potency [11] 49.2 µM | Potency [12] 55.2 µM | Potency [19] 49.2 µM | Potency [16] 49.2 µM

CCc1ccc2c(c1)C(=O)c1ccccc1C2=O
inactive: Potency [1] | Potency [2] | outcome [3] | max response [4] 11.6% | Potency [5] | Potency [6] | Potency [7] | Potency [8] | Potency [9] | Potency [10] | Potency [11] | Potency [12] | Potency [19] | outcome [13] | Potency [14] | Potency [16] | Potency [17]
